The campaign covered roughly 65,000 compounds. About 2,100 (3.2%) showed an effect of 50% or more. The median lay at about -52%. The list comes from a sample in which strong results are over-represented; it also holds similar structures and randomly drawn compounds.
The compounds below were run on Plasmodium falciparum (assay: Screen against P. falciparum Asexual Blood Stage (ABS), at 5uM). Settings: tested at 5 uM.
Type: functional, Dd2

Structure (SMILES) | INHIBITION
O=C(NCc1ccco1)c1cc(N2CC[C@@H](O)C2)ccn1 | -217%
c1csc(CCNc2nc(-c3ccncc3)nc3c2CCNCC3)c1 | 53.5%
CCn1ccnc1CN1CCCN(C(=O)COC2CCCCC2)CC1 | -84.3%
CCN1CCC(CNCc2cc(OC)ccc2OC)C1 (centres undefined) | 57.9%
CO[C@H]1CN(C(=O)OC(C)(C)C)CC1NCc1ccco1 (some centres undefined) | -47.8%
Cc1cc(=O)n2nc(-c3cccs3)nc2n1CC(=O)NC(C)C | -10.8%
Cc1nnc(CN2C[C@@H]3CC[C@H]2CN(C2Cc4ccccc4C2)C3)o1 | 38.4%
Cc1cnc(-n2cnnc2)c(-c2cccc3c2CCNC3)c1 | -35%
Cc1cccnc1C(Cc1ccsc1)NCc1cnc(N(C)C)nc1 (centres undefined) | 66.6%
Cc1nc(C)c(S(=O)(=O)NC(=O)c2sccc2C)s1 | -118%
CC(C)n1c2ccccc2c2c1cc(C(=O)NCCO)n2C(=O)N(C)C | -69.4%
CC(C)(C)NC(=O)Cn1c(=O)n(Cc2ccco2)c2ncccc21 | -56.2%
N#Cc1ccccc1CN1C[C@@H]2CC[C@H]1CN(C(=O)c1cccnc1)C2 | -15.6%
COCCN(Cc1cccs1)c1nc(CCN)nc2ccccc12 | 62.2%
O=C(O)C1(Cc2cc(-c3ccc(F)cc3)no2)CCOCC1 | -19.8%
COCCNC(=O)[C@H]1CN(c2nnc(C)s2)C[C@H]2OCC[C@@H]12 | -167%
O=C1N(Cc2ccc(F)c(F)c2)CCCC12CCN(C1CCCCC1)C2 (centres undefined) | 60.9%
CC(NC(=O)N1CCN(c2cccs2)CC1)c1ccncc1 (centres undefined) | -28.9%
COCCN1CCN(C(=O)NC2CC2)Cc2ccc(C)nc21 | -51.3%
CCN1CCO[C@@H]2CN(S(=O)(=O)c3cccs3)CC[C@@H]2C1 | 40.2%
CC(C)c1nc(CN2CCCCC2)cs1 | -114%
Cc1cc(Oc2ccccc2C)nc(C2CCCN2)n1 (centres undefined) | 25.4%
CC(C)(C)CN1CCCC12Cc1ccccc1CNC2=O (centres undefined) | 2.53%
NC(=O)c1cccnc1N1CCN(c2ncnc3c2CCNC3)CC1 | -103%
O=C(CC1CC1)N1CCO[C@H]2[C@H](OCCCn3cccn3)CC[C@@H]21 | -14.6%
COc1cc(CN2CCCC(Nc3cccc(F)c3)C2)cc(OC)c1O (centres undefined) | 36.9%

Structure (SMILES) | INHIBITION
CC(C)CCN1C2(CCN(Cc3nccs3)C2)c2ccccc2S1(=O)=O (centres undefined) | -17.8%
CCOCC1CN(Cc2cccnc2OC)Cc2cnn(C)c21 (centres undefined) | -60.6%
COc1cc(Cl)cc(CN2CCCC(N3CCOCC3)C2)c1OC (centres undefined) | -126%
O=C(NCC(F)F)c1cnc(C2CCCN2)cn1 (centres undefined) | -41.5%
Cc1ccc2c(c1)CN(C(=O)c1ccncc1)C(CN(C)C)CO2 (centres undefined) | 13%
CCc1noc(C2CCCCN2C(=O)c2ccccc2)n1 (centres undefined) | -89.7%
c1ncn(CC2CCCN2Cc2cn3ccsc3n2)n1 (centres undefined) | -64.9%
Cc1ncc(CNC(=O)CCOc2ccccc2)c(C2CCCN2C)n1 (centres undefined) | -57%
COc1cc(N2C[C@@H]3COC[C@]3(COc3ncccc3F)C2)ncn1 | -25.8%
COc1cccc(-c2cc(NCC(=O)O)nc3[nH]ccc23)n1 | -47%
N[C@@H]1CC[C@@H]1NC(=O)c1ccccc1OC(F)(F)C(F)F | 42.2%
COc1ccc(CCN(C)CCS(=O)(=O)c2ccc(Cl)cc2)cc1OC | -7.75%
Cc1c(CN2CC[C@@H](N3CCC(O)CC3)[C@H](O)C2)[nH]c2ccc(F)cc12 | -21.9%
N#Cc1cn(C2CC2)c(=O)n(CC(O)c2ccccc2F)c1=O (centres undefined) | -128%
O=C(c1cccc2ncccc12)N1CCCC(n2ccnc2)C1 (centres undefined) | -2.7%
CN(C)c1ccc(-c2cc(C(=O)O)cc(S(=O)(=O)NC3CC3)c2)cc1 | 57.2%
OC1CCN(Cc2cc3c(cc2Br)OCCO3)CC1 | -16.3%
O=C1NCCCC12CCN(Cc1ccc(-c3ccccc3)s1)C2 (centres undefined) | -138%
CCN1CCCC(NC(=O)c2ccc(C)[nH]c2=O)C1 (centres undefined) | -166%
Cc1cccc(CNCC2(O)CCCN(CC3CCCCC3)C2=O)n1 (centres undefined) | -3.18%
O=C(C1CNCCN1C(=O)CCOc1ccccc1)N1CCOCC1 (centres undefined) | -116%
COC(=O)N1CCCCC1C(=O)N1CCN(c2cccnc2)CC1 (centres undefined) | -87.5%
CCc1ccc(CN(CCCn2ccnc2)Cc2ccc(C)s2)o1 | 21.9%
Cn1c(CN2CCCCCC2)cc(=O)c(O)c1CN1CCCC1 | 60.2%
COc1c(CNC2CCCc3ccccc32)c(C)nn1C (centres undefined) | 3.18%
CCc1ccc2nc(C)cc(C(=O)N[C@@H]3CCCNC3)c2c1 | 64.5%

Structure (SMILES) | INHIBITION
COCCN1Cc2ccccc2C2(CCN(C(=O)c3ccco3)CC2)C1 | -50.4%
CN(C)C(=O)CN1C[C@H]2CC[C@@H](C1)N(Cc1cccc(Cl)c1Cl)C2 | 30.9%
CN(C)[C@H]1CCCCN(Cc2ccccc2Cn2cccn2)C1 | 51%
Cc1cc(-c2nn3c(C(C)C)nnc3s2)on1 | -33%
O=C(NCCc1ccn(-c2ccccc2)n1)N1CCSCC1 | -122%
COc1ccc(C2=Nn3c(CCN)nnc3-c3ccccc3C2)cc1 | 32.1%
COc1cc(Oc2ccc(C(N)=O)cn2)ccc1CN1CCCC1 | -42.6%
CCc1cnc(CNC(=O)NCCc2ccc(O)cc2)s1 | -13.3%
COc1c(F)cc(-c2cccc3c2OC(CN)C3)cc1F (centres undefined) | 35.4%
COc1ccccc1C1CNCCN1C(=O)c1ccc(F)cc1 (centres undefined) | 69.7%
Cc1cc(C)n(CCN2CCC(N(C)Cc3noc(C4CC4)n3)C2)n1 (centres undefined) | -148%
CCN(CC)CCn1cnc(-c2ccccc2)c1-c1cnc(C)s1 | 54.2%
COc1ccc(C(C)Nc2cnn(C)c(=O)c2Cl)cc1OC (centres undefined) | -40.4%
Cc1cc(N(C)C)nc(N(C)Cc2csc(C)n2)n1 | 51.4%
CN1CCN(c2nccc(-c3cncnc3C3CCCCC3)n2)CC1 | 62.3%
c1ccc2c(NC3CCc4ncnn4C3)ncnc2c1 (centres undefined) | -38%
COCc1noc(CNc2nc(C3CCCC3)nc3c2CCNCC3)n1 | 27.3%
CN1[C@@H](C(=O)NCC2CC2)C[C@@H]2CN(Cc3ccco3)C[C@@H]21 | -99%
O=c1occ(CN2CCCCCC2)c(O)c1CN1CCCCCC1 | 55.5%
FC(F)(F)C1CCCn2c(CNCc3ccco3)nnc21 (centres undefined) | -67%
COc1cc(CNCC(O)c2ccccc2)cc2c1OCO2 (centres undefined) | 61.1%
O=C(c1ccncc1F)N1Cc2nc(CN3CCCCC3)oc2C1 | -21.6%
Cc1ccnn1CCC(=O)N1C[C@@H]2CC[C@H]1CN(CC(=O)N(C)C)C2 | -46.9%
COc1ccc(OC)c(-n2nnnc2SCC2CCCN(C)C2)c1 (centres undefined) | 42.8%
O=C1CCC2(CCC(NCc3ccsc3)CC2)N1Cc1ccccc1 (centres undefined) | 65.3%
O=S(=O)(Cc1ccc(F)cc1)NCc1nnc2n1CCC2 | -90.9%

Structure (SMILES) | INHIBITION
COc1ccc2c(c1)OCC(CNC1CCc3nc(C)nn3C1)=C2 (centres undefined) | -98%
Cc1cccc(C(=O)N2C[C@@H]3OCCN(CCN4CCCC4)[C@@H]3C2)n1 | -112%
Cc1noc(C(C)C)c1C(=O)NCc1cccc(CN(C)C)c1 | -13.6%
Cc1noc(C)c1CN1CCN(C(C)c2nc(C3CC3)no2)CC1 (centres undefined) | -77.5%
CCOC(=O)CNC(=O)NCc1cc(C)n(-c2ccccc2OC)c1C | -24.9%
CN1CCCC1CCn1ccnc1-c1ccc2ccccc2n1 (centres undefined) | 56.5%
CN(CCc1ccccc1)c1cnn(C)c(=O)c1Br | -12.3%
c1ccc(-c2nc(CCNC3CCOC4(CCOCC4)C3)no2)cc1 (centres undefined) | -81.3%
Cc1cnn(CC2CCN(CC(O)Cn3cccn3)CC2)c1 (centres undefined) | -78.8%
Cc1ccc(CN(C)C(=O)CNC(C)(C)c2noc(C(C)(C)C)n2)o1 | -62.5%
Cc1cnn(CC2CCCN2C(=O)Cc2ccc3c(c2)CCO3)c1 (centres undefined) | -48.8%
COc1ccc(C(=O)N2Cc3cc(C)ccc3OCC2CN(C)C)cc1 (centres undefined) | 17.9%
CC(C)NS(=O)(=O)c1ccccc1CNCc1cccc(O)c1 | 26%
Cc1cc(CN(C)c2nc(-c3ccccn3)nc3c2CCNCC3)n[nH]1 | 69.2%
Cc1cccc2c1ccn2CCC(=O)Nc1c2c(nn1C)CSC2 | -53.4%
CN(Cc1ccccn1)C1CCCN(Cc2noc(C3CC3)n2)C1 (centres undefined) | -128%
Cc1cc2c(c(-c3cncc(C(=O)N4CCCC4)n3)c1)OC(CN)C2 (centres undefined) | 4.12%
Cc1cccc2cc(CO)c(N3Cc4cnc(C(C)(C)C)nc4C3)nc12 | 66.5%
Cc1cc(C(=O)N2CCCC(n3cncn3)C2)nn1C (centres undefined) | -8.41%
Cc1nn(C)cc1-c1ccnc(N(C)Cc2noc(C(C)C)n2)n1 | -32.2%
COc1ncccc1CNCc1c(C(C)C)nn(C)c1Cl | 51.7%
CCC(C)c1noc(C2CCN(C(=O)c3ccccn3)CC2)n1 (centres undefined) | -122%
NC(=O)NC(=O)CCN1CCCC1c1cccc2c1OCCO2 (centres undefined) | 24.8%
Fc1ccc(CN2CCC3(CCN(Cc4nccs4)CC3)C2)cc1 | 57.9%
OCCCN1CCc2onc(C(c3ccccc3)c3ccccc3)c2C1 | 49.4%
CN(Cc1nnc(C2CC2)n1C)S(=O)(=O)c1ccccc1C#N | -108%
